Sampled rows, rich in hits. Any-hit rate of the full collection: about 4.1%.
ssDAF-12 act: activators of S. stercoralis DAF-12 nuclear receptor | HEK293 ssDAF-12/GRIP1 lit1-tk-luc reporter, luminescence; % of 3 µM dafachronic acid response | activation, % at 6.8 µM | 370,000 compounds, 1% hits;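 active = activation above the mean over all tested compounds plus 3 SD, cut at about 0.9% in these data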
DAX1 inh-1: inhibits human nuclear receptor DAX1; HEK293 Gal4-DAX1 luciferase reporter, luminescence; P51843; 340,000 compounds, 0.99% hits; AID 504766; inhibition, % at 6.75 µM;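 active = inhibition above the mean over all tested compounds plus 3 SD, cut at about 4.2% in these data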;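 also: inhibition shows as a rise in luminescence from relieved DAX1 repression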
Target sequence (P51843 207-470 limits assumed): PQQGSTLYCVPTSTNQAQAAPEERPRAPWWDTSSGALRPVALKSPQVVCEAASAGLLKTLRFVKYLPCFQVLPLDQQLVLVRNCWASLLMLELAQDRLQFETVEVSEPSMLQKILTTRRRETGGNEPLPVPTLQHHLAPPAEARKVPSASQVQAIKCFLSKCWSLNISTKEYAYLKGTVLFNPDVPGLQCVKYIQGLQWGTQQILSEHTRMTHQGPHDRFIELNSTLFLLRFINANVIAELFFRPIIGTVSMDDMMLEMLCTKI
DAX1 inh-2: blocks DAX1 repression of SF-1 activated StAR promoter. HEK293T StAR-luciferase reporter, SF-1/DAX-1 repression relief. inhibition, % at 6.8 µM. 370,000 compounds, 1.1% hits. AID 652010;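 active = inhibition above the mean over all tested compounds plus 3 SD, cut at about 3.6% in these data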;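 also: higher inhibition means more luminescence from relief of DAX-1 repression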
hcDAF12 agonist: activates DAF-12 receptor from parasite H. contortus; 370,000 compounds, 1.4% hits; AID 652067; activation, % at 6.8 µM; HEK293 hcDAF-12 lit1-tk-luc reporter, luminescence; 0% DMSO, 100% Δ7-dafachronic acid;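 active = activation above the mean of all tested compounds plus 3 SD, cut at about 5.5% in these data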
hgDAF-12 ag: hgDAF-12 agonism, primary luciferase screen; AID 687014; 370,000 compounds, 1.8% hits; activation, % at 6.8 µM; HEK293 GAL4-hgDAF12 UAS-luciferase reporter, agonist luminescence; normalized to butyrate control;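 active = activation above a cutoff set at the mean of all screened compounds plus 3 SD, cut at about 10% in these data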
hgDAF12 ag: confirmation of H. glycines DAF-12 agonists. shares compounds with hgDAF-12 ag. HEK293 GAL4-hgDAF12 luciferase reporter, agonist mode; percent of butyrate response. activation, % at 6.8 µM. 3,300 compounds, 80% hits;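 active = mean activation over triplicate wells above the hit cutoff derived from the earlier primary screen, cut at about 11% in these data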
LXRb DAF12 ctr: activates human LXR-beta, counter-screen for DAF-12 agonists | shares compounds with hgDAF-12 ag | HEK293 Gal4-LXR luciferase reporter, 24 h | activation, % at 6.8 µM | 3,300 tested, under 10 active | AID 743051;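 active = mean activation of the triplicate above a set limit carried over from the primary screen, none filed active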
Target sequence (P55055 whole entry, looked up, the tested form may be a part): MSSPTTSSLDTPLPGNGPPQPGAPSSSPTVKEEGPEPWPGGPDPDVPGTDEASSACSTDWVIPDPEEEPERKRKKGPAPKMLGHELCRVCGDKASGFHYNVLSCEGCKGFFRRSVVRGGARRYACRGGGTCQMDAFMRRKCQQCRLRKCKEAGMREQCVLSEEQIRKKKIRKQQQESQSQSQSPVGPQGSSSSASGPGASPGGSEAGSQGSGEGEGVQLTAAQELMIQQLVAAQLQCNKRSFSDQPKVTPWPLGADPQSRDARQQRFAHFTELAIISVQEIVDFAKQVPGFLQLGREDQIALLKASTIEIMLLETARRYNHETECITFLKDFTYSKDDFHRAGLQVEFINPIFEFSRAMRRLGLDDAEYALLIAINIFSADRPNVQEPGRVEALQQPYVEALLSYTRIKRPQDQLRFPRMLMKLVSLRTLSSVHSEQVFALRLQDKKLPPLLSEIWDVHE
Hits are given with their value.

How did COc1ccc2nc(SCc3cccc(C)c3)nc(C)c2c1 do in these assays?
ssDAF-12 act: inactive; DAX1 inh-1: inactive; DAX1 inh-2: inactive; hcDAF12 agonist: inactive; hgDAF-12 ag: 15; hgDAF12 ag: 14; LXRb DAF12 ctr: inactive

How did Cc1cnc(C(=O)Nc2ccc3c(c2)CCC3)cn1 do in these assays?
ssDAF-12 act: inactive; DAX1 inh-1: inactive; DAX1 inh-2: 4.1; hcDAF12 agonist: inactive; hgDAF-12 ag: 14; hgDAF12 ag: 17; LXRb DAF12 ctr: inactive

How did O=C(N/N=C/c1ccccc1OC(F)F)C1=COCCO1 do in these assays?
ssDAF-12 act: inactive; DAX1 inh-1: inactive; DAX1 inh-2: inactive; hcDAF12 agonist: inactive; hgDAF-12 ag: inactive

What do the screens show for `CN1CCC(=NNC(=O)C(=O)Nc2ccccc2F)CC1`?
ssDAF-12 act: inactive; DAX1 inh-1: inactive; DAX1 inh-2: inactive; hcDAF12 agonist: inactive; hgDAF-12 ag: 24; hgDAF12 ag: inactive; LXRb DAF12 ctr: inactive

Results for N#Cc1c(NC(=O)c2cnccn2)sc2c1CCCC2 ?
ssDAF-12 act: inactive; DAX1 inh-1: inactive; DAX1 inh-2: inactive; hcDAF12 agonist: inactive; hgDAF-12 ag: 14; hgDAF12 ag: 13; LXRb DAF12 ctr: inactive

What do the screens show for `O=C(O)COn1c(-c2ccccc2)nc2ccc([N+](=O)[O-])cc21`?
ssDAF-12 act: inactive; DAX1 inh-1: inactive; DAX1 inh-2: inactive; hcDAF12 agonist: inactive; hgDAF-12 ag: 14; hgDAF12 ag: 13; LXRb DAF12 ctr: inactive

How did Cc1ccc(N2Cc3ccccc3C2=S)cc1 do in these assays?
ssDAF-12 act: inactive; DAX1 inh-1: inactive; DAX1 inh-2: inactive; hcDAF12 agonist: inactive; hgDAF-12 ag: 21; hgDAF12 ag: 20; LXRb DAF12 ctr: inactive

Results for O=C(NC(=S)Nc1ccccc1O)c1ccc(Cl)cc1Cl ?
ssDAF-12 act: inactive; DAX1 inh-1: inactive; DAX1 inh-2: inactive; hcDAF12 agonist: 6.5; hgDAF-12 ag: 14; hgDAF12 ag: inactive; LXRb DAF12 ctr: inactive

What do the screens show for `COc1cc(CC(NC(C)=O)C(=O)NC2CCN(c3c(Cc4ccccc4)c(C)nc4ncnn34)CC2)cc(OC)c1` (stereo not given)?
ssDAF-12 act: inactive; DAX1 inh-1: inactive; DAX1 inh-2: inactive; hcDAF12 agonist: inactive; hgDAF-12 ag: inactive

Results for Cc1nn(-c2cccc([N+](=O)[O-])c2)c(N)c1-c1ccccc1 ?
ssDAF-12 act: inactive; DAX1 inh-1: inactive; DAX1 inh-2: inactive; hcDAF12 agonist: inactive; hgDAF-12 ag: 14; hgDAF12 ag: 11; LXRb DAF12 ctr: inactive

Results for COCCCNC(=S)Nc1c(C)cc(C)cc1C ?
ssDAF-12 act: inactive; DAX1 inh-1: inactive; DAX1 inh-2: inactive; hcDAF12 agonist: inactive; hgDAF-12 ag: inactive

What do the screens show for `COc1ccc(/C=C/C(=O)NC(=S)NNC(=O)c2cccs2)cc1`?
ssDAF-12 act: inactive; DAX1 inh-1: inactive; DAX1 inh-2: inactive; hcDAF12 agonist: inactive; hgDAF-12 ag: 13; hgDAF12 ag: inactive; LXRb DAF12 ctr: inactive

How did CC(C)c1ccc(NC(=O)Nc2cnccn2)cc1 do in these assays?
ssDAF-12 act: inactive; DAX1 inh-1: inactive; DAX1 inh-2: inactive; hcDAF12 agonist: inactive; hgDAF-12 ag: 16; hgDAF12 ag: 14; LXRb DAF12 ctr: inactive

Results for O=c1c2ccccc2oc2ccc(NCCCN3CCOCC3)cc12 ?
ssDAF-12 act: inactive; DAX1 inh-1: inactive; DAX1 inh-2: inactive; hcDAF12 agonist: inactive; hgDAF-12 ag: 13; hgDAF12 ag: 16; LXRb DAF12 ctr: inactive

Results for Cc1ccc2nc(NC(=O)/C=C/c3ccc4c(c3)OCO4)sc2c1 ?
ssDAF-12 act: inactive; DAX1 inh-1: inactive; DAX1 inh-2: inactive; hcDAF12 agonist: inactive; hgDAF-12 ag: inactive

How did CCN(c1cccc(C)c1)C(C(=O)Nc1ccc(OC)cc1)c1cc2c(cc1[N+](=O)[O-])OCO2 (stereo not given) do in these assays?
ssDAF-12 act: inactive; DAX1 inh-1: inactive; DAX1 inh-2: inactive; hcDAF12 agonist: inactive; hgDAF-12 ag: inactive

How did Cc1nc2cc(NC(=O)c3ccc(Cl)cc3)ccc2n1C do in these assays?
ssDAF-12 act: inactive; DAX1 inh-1: inactive; DAX1 inh-2: inactive; hcDAF12 agonist: inactive; hgDAF-12 ag: 13; hgDAF12 ag: 16; LXRb DAF12 ctr: inactive

Results for CN1CCCC1CCNc1ccc2c(=O)c3ccccc3oc2c1 (stereo not given) ?
ssDAF-12 act: inactive; DAX1 inh-1: inactive; DAX1 inh-2: inactive; hcDAF12 agonist: inactive; hgDAF-12 ag: 14; hgDAF12 ag: 15; LXRb DAF12 ctr: inactive

Results for COC(=O)c1sc(NC(=O)c2ccoc2C)nc1C ?
ssDAF-12 act: inactive; DAX1 inh-1: inactive; DAX1 inh-2: inactive; hcDAF12 agonist: inactive; hgDAF-12 ag: inactive

How did COc1cccc(-c2cccc(NC(=O)C3CCN(CC4CCOC4)CC3)c2)c1 (stereo not given) do in these assays?
ssDAF-12 act: inactive; DAX1 inh-1: inactive; DAX1 inh-2: inactive; hcDAF12 agonist: inactive; hgDAF-12 ag: inactive

What do the screens show for `Cc1nn(-c2ccccc2)c2[nH]c(=O)cc(C(F)F)c12`?
ssDAF-12 act: inactive; DAX1 inh-1: inactive; DAX1 inh-2: inactive; hcDAF12 agonist: inactive; hgDAF-12 ag: inactive

How did Cc1ccc(-c2cc(C(=O)Nc3cccnc3)[nH]n2)c(O)c1C do in these assays?
ssDAF-12 act: inactive; DAX1 inh-1: 5.7; DAX1 inh-2: inactive; hcDAF12 agonist: inactive; hgDAF-12 ag: 14; hgDAF12 ag: 16; LXRb DAF12 ctr: inactive

How did c1coc(CNc2nc3ccccc3s2)c1 do in these assays?
ssDAF-12 act: 1.9; DAX1 inh-1: 6.5; DAX1 inh-2: inactive; hcDAF12 agonist: 8.8; hgDAF-12 ag: 16; hgDAF12 ag: 17; LXRb DAF12 ctr: inactive

Results for C[C@@H]1CN(c2ccc(N3CCN(C(=O)OC(C)(C)C)C[C@@H]3C)cc2C#N)CCN1Cc1ccccc1 ?
ssDAF-12 act: inactive; DAX1 inh-2: inactive; hcDAF12 agonist: inactive; hgDAF-12 ag: inactive

What do the screens show for `NNC(=O)c1oc2ccccc2c1-n1cccc1`?
ssDAF-12 act: inactive; DAX1 inh-1: inactive; DAX1 inh-2: inactive; hcDAF12 agonist: inactive; hgDAF-12 ag: inactive

How did COc1ccc(-n2ncc3c(N4CCC(C(N)=O)CC4)ncnc32)cc1 do in these assays?
ssDAF-12 act: inactive; DAX1 inh-1: inactive; DAX1 inh-2: inactive; hcDAF12 agonist: inactive; hgDAF-12 ag: 14; hgDAF12 ag: 15; LXRb DAF12 ctr: inactive

Results for Cc1cc(C)cc(NC(=O)NC2CCN(S(=O)(=O)c3ccc(F)cc3)CC2)c1 ?
ssDAF-12 act: inactive; DAX1 inh-2: inactive; hcDAF12 agonist: inactive; hgDAF-12 ag: inactive

How did CCOC(=O)c1sc2nc(-c3cccnc3)ccc2c1N do in these assays?
ssDAF-12 act: inactive; DAX1 inh-1: inactive; DAX1 inh-2: inactive; hcDAF12 agonist: inactive; hgDAF-12 ag: 22; hgDAF12 ag: 17; LXRb DAF12 ctr: inactive

Results for CCOc1ccc(NS(=O)(=O)c2ccc(C(=O)NCC3(N(C)C)CCCCC3)cc2)cc1 ?
ssDAF-12 act: inactive; DAX1 inh-1: inactive; DAX1 inh-2: inactive; hcDAF12 agonist: inactive; hgDAF-12 ag: inactive

Screens (PubChem)
